The campaign covered roughly 150,000 compounds. About 540 (0.36%) showed an effect of 50% or more. Shown is part of a subset that was picked to be rich in strong results.

This assay concerns Plasmodium falciparum. In words: Primary screen in NF54 nanoGlo assay, in single point, at 2uM, 72h; a lower Z score goes with more inhibition. The format is functional, Erythrocyte. The conditions noted are these: timepoint 72 hour.
Turning to `CCO[C@H]1CN(C(=O)Cc2nc(C)sc2C)C[C@@H]1O`, the % Inhibition (usually the change of the read-out against control, counted positive when it falls) was 0% and the Z score is recorded as 0.05.

Consider `CN(C)C1(CC2CC2)CCN(Cc2cccc(C#N)c2)CC1`, for which the “% Inhibition” value is -3% and the Z score is 0.54.

Regarding `COc1ccc2nc(O)c(C(=O)Nc3ccc4c(c3F)CCNC4)cc2c1`, the “% Inhibition” value came to 99% and the Z score is given as -18.01.

Consider `Cc1cc(=O)c(C(=O)Nc2ccnc(NC(=O)OC(C)(C)C)c2)c[nH]1`, for which the “% Inhibition” value stood at -2% and the Z score is reported as 0.38.

For `CO[C@@]12CC[C@@H](OCC3CC3)C[C@@H]1N(C(=O)c1csc(C(C)C)n1)CC2`, the “% Inhibition” value came out at -2% and the Z score was 0.34.

For `COc1ccc(CCNC(=O)N2CC=C(C(F)(F)F)CC2)cc1F`, the “% Inhibition” value came out at 6% and the Z score is -1.17.

In the case of `CC(=O)Nc1ccc(S(=O)(=O)NC2(c3nc(C)no3)CCCCC2)cc1`, the “% Inhibition” value is given as -3% and the Z score is recorded as 0.55.

For `O=C(CN1CCN(CC(=O)c2ccccc2)CC1)c1ccccc1`, the “% Inhibition” value is 0% and the Z score is listed as -0.02.

Turning to `Cc1cccc(N(CCC#N)C(=O)c2cc3ccccc3c(=O)[nH]2)c1`, the “% Inhibition” value amounted to -18% and the Z score is reported as 1.68.

As for `C[C@@H](C(=O)N(C)CC1(CO)CCCC1)N1CCN(C)CC1`, the “% Inhibition” value came out at -13% and the Z score is given as 1.47.

Regarding `O=C(c1cccc(-n2cnnn2)c1)N1CCn2c1nc1ccccc12`, the “% Inhibition” value is recorded as 2% and the Z score worked out at -0.23.

Regarding `CC[C@@](C)(CNC(=O)COCc1cccc(OC)c1)N1CCOCC1`, the “% Inhibition” value is on record as -4% and the Z score came to 0.5.

For the compound `O=C(c1ccc2c(c1)OCO2)N1CCn2c1nc1ccccc12`, the “% Inhibition” value is given as 72% and the Z score is -0.31.

In the case of `Cc1ccsc1-c1nccn1CCNC(=O)c1ccc(F)cc1`, the “% Inhibition” value amounted to -3% and the Z score was 0.58.

`CO[C@H]1CCOC[C@@H]1NC1CCN(c2ncc3ccc(F)cc3n2)CC1`: the “% Inhibition” value is recorded as 1% and the Z score worked out at -0.16.

Consider `CCC(CC)n1nc(C(=O)NCC23CCCN2CCC3)cc1C`, for which the “% Inhibition” value is -15% and the Z score was 2.13.

With `C[C@H]1NC(=O)N(c2cccc(C#N)c2)C1=O`, the “% Inhibition” value was -4% and the Z score was 0.53.

On to `CCN(C(=O)c1nn(C)c2ccc(C)cc12)[C@H]1COC[C@@H]1O`, for which the “% Inhibition” value was 5% and the Z score was -1.

Regarding `Cc1cccc(NC(=O)C2C(=O)N[C@]34CCCCC3C2c2ccccc2O4)c1` (stereo partly specified), the “% Inhibition” value is recorded as 2% and the Z score is -0.27.

Turning to `Cc1nnc(-c2ccc3ccn(CC(=O)Nc4ccc(F)c(Cl)c4)c3c2)o1`, the “% Inhibition” value came out at 85% and the Z score is -10.55.

`Cc1nc(N2C(=O)N(C)C3(CCCC3)C2=O)oc1C`: the “% Inhibition” value is given as 3% and the Z score is -0.31.

With `Cc1c(C2=NO[C@H]3C(=O)N(c4ccc5ccccc5c4)C(=O)[C@@H]23)cnn1C`, the “% Inhibition” value came out at 50% and the Z score is on record as -5.99.

Consider `Cc1cc(N)n(-c2nc(-c3ccccc3)cc(=O)[nH]2)n1`, for which the “% Inhibition” value is reported as 35% and the Z score was 0.14.

The record behind these values is ChEMBL document CHEMBL4888484, “Replenishing the malaria drug discovery pipeline: Screening and hit evaluation of the MMV Hit Generation Library 1 (HGL1) against asexual blood stage Plasmodium falciparum ,using a nano luciferase reporter read-out” (2022).
